# Laboratory results from PubChem BioAssay AID687001 (Broad Institute, 2013).
# Entries with a potency or affinity are not part of this list. Active and inactive are the calls of the source.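 How the source made its calls: active means signal-lowering compounds whose fitted half-maximal concentration is at or below twice the top tested dose in every run; inconclusive means runs disagree, flat 30 to 70% inhibition, or poor curve fit; inactive means the rest.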
# Biological target: Protein S100-A4 (Homo sapiens) (UniProt P26447)
# Test: human S100A4 peptide interaction inhibition curves – biochemical, fluorescence polarization, cherry-picked hits, dose response (AID 687001)
# Settings: FP, S100A4/TAMRA-myosin IIA peptide binding; series mostly up to 11 µM
# Protein S100-A4 (Homo sapiens), sequence (P26447 whole entry, looked up): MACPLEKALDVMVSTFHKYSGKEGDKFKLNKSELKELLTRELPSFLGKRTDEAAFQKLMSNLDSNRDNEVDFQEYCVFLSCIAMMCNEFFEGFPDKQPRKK
row,Compound,outcome
1,CCN1CCN(c2ccc(N3CCN(S(=O)(=O)c4ccc(C)c([N+](=O)[O-])c4)CC3)nn2)CC1,inactive
2,Cc1ccc(C(=O)Nc2ccc(N3CCOCC3)cc2)cc1,inactive
3,O=C(Cc1ccc(Br)cc1)N/N=C/c1cccnc1,inactive
4,Cc1ccc(S(=O)(=O)Nc2ccccc2F)cc1C(=O)OC(C)C(=O)N1CCOCC1 (centres undefined),inactive
5,CCCCN1C[C@H](CSC)[C@@H](CC(=O)Nc2ccc(Br)cc2)C1=O,inactive
6,O=C(Nc1ccc(S(=O)(=O)N2CCCCC2)cc1)C1CC(=O)N(Cc2ccccc2)C1 (centres undefined),inactive
7,COc1ccc(OC)c(NC(=O)CSc2nnc(CNC(=O)c3cc(OC)c(OC)c(OC)c3)o2)c1,inactive
8,CC(=O)Nc1ccc(C=NNc2nnc(NN=Cc3ccc(NC(C)=O)cc3)c3ccccc23)cc1,inactive
9,COc1ccc(CNC(=O)CN(C(=O)CCC(=O)Nc2ccccn2)c2ccc(C)cc2)cc1,inactive
10,O=C(NC1CCCCC1)[C@H]1[C@H](CO)[C@H]2Cn3c(cccc3=O)[C@H]2N1C(=O)CC1CC1,inactive
11,C[C@H]1CCCCO[C@H](CN(C)C(=O)Nc2ccc(C(F)(F)F)cc2)[C@@H](C)CN([C@@H](C)CO)C(=O)c2cc(NS(=O)(=O)c3ccccc3)ccc2O1,inactive
12,CCOC(=O)[C@]12CCC=C1N(Cc1ccc3c(c1)OCO3)C(=O)[C@H](CC(=O)NCc1cccc(C(F)(F)F)c1)C2,inactive
13,C[C@@H]1CN([C@H](C)CO)C(=O)c2cc(N(C)C)ccc2O[C@@H](C)CCCCO[C@@H]1CN(C)C(=O)NC1CCCCC1,inactive
14,CCCC(=O)Nc1ccc2c(c1)C(=O)N(C)C[C@H](OC)[C@H](C)CN(Cc1ccccc1)[C@H](C)CO2,inactive
15,O=C1SCCC1NC(=O)C(c1ccccc1)c1ccccc1 (centres undefined),inactive
16,COc1ccc(Cl)cc1Cn1c(C)c(C(=O)NCc2ccc(C#N)cc2)sc1=O,inactive
17,CCC(=O)N[C@@H]1CC[C@H](CCNC(=O)Nc2ccc(C(F)(F)F)cc2)O[C@H]1CO,inactive
18,O=C(c1ccccc1F)N1CC(=O)N2[C@@H](CO)[C@H](c3ccc(C#Cc4ccccc4)cc3)[C@@H]2C1,inactive
19,Cc1ccc(S(=O)(=O)Nc2ccc3c(c2)C(=O)N([C@@H](C)CO)C[C@@H](C)[C@@H](CN(C)S(=O)(=O)c2cn(C)cn2)OCCCC[C@@H](C)O3)cc1,inactive
20,Cc1noc(C)c1S(=O)(=O)N(C)C[C@H]1Oc2ccc(N(C)C)cc2CC(=O)N([C@H](C)CO)C[C@H]1C,inactive

row,Compound,outcome
1,CCCCOc1ccc(S(=O)(=O)N2CCN(c3ccc(N4CCN(CC)CC4)nn3)CC2)cc1,inactive
2,COc1ccc(C2=NN(CCC(=O)NC3CCC(C)CC3)C(=O)CC2)cc1 (centres undefined),inactive
3,COCCOC(=O)c1nccnc1C(=O)Nc1ccc(S(=O)(=O)N2CCOCC2)cc1,inactive
4,Cc1ccc(CCNC(=O)c2cc(-c3ccncc3)nc3ccc(S(=O)(=O)N4CCOCC4)cc23)cc1,inactive
5,CSc1ccccc1OCc1cc(C(=O)NCCN2CCCc3ccccc32)no1,inactive
6,COc1ccc(-c2sc3ccccc3c2-c2ccc(OCCN(C)C)cc2)cc1,inactive
7,CCS(=O)(=O)c1nc(S(=O)(=O)c2ccc(C)cc2)c(NCCCN2CCCC2=O)s1,inactive
8,CC(=O)Nc1ccccc1-c1nc2cc(C#N)c(C#N)cc2[nH]c1=O,inactive
9,OCCC1CN(Cc2ccc3c(c2)CCO3)CCN1Cc1ccc(F)cc1 (centres undefined),inactive
10,COc1cc(OC)c2ccc(=O)oc2c1C(CC(=O)N1CCN(c2ccccc2)CC1)c1ccc2c(c1)OCO2 (centres undefined),inactive
11,O=[N+]([O-])c1ccccc1CN1CCN(S(=O)(=O)Cc2ccccc2)CC1,inactive
12,COc1cccc(CN2CC(C(=O)NCC3CCOCC3)CCC2=O)c1 (centres undefined),inactive
13,COc1ccc(C2SCCN2S(=O)(=O)c2ccc(F)cc2)cc1OC (centres undefined),inactive
14,O=C(C[C@H]1C=C[C@H](NC(=O)c2ccc(F)cc2)[C@H](CO)O1)NCc1ccncn1,inactive
15,N#C[C@@H]1[C@H](c2ccccc2C2=CCCCC2)[C@@H](CO)N1S(=O)(=O)c1cccc(F)c1,inactive
16,CC(=O)Nc1cccc(C(=O)NC2CCCc3c2cnn3-c2ccccc2F)c1 (centres undefined),inactive
17,C[C@@H]1CCCCO[C@@H](CN(C)Cc2ccc(C(=O)O)cc2)[C@H](C)CN([C@H](C)CO)C(=O)c2cc(NC(=O)CCCN(C)C)ccc2O1,inactive
18,Cc1cc(C)n2nc(Sc3ncccc3[N+](=O)[O-])nc2n1,inactive
19,Cc1ccc(-c2ccc(=O)n(Cc3ccc(F)cc3)n2)cc1,inactive
